Data on seven compounds can be found in PubChem BioAssay (Tox21).

Inconclusive results are not listed. Activity calls are given as the source filed them. Unless noted, calls come from the whole dose curve.

Assay [1] can be described thus: Nuclear factor erythroid 2-related factor 2/antioxidant responsive element (Nrf2/ARE) small molecule agonists: qHTS cell viability counter screen in human keratinocytes (AID 1919968; active = well fitted cell-killing curve with a large enough effect in the repeat runs; note: nearly all actives have a fitted effect of over 55% in size). The method, boiled down: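 Parallel cytotoxicity read: KeratinoSens HaCaT cells, compound treatment 23 h, viability by CellTiter-Fluor fluorescence 1 h post-reagent.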
Assay [2] in a line: Nuclear factor erythroid 2-related factor 2/antioxidant responsive element (Nrf2/ARE) small molecule agonists: luciferase reporter gene qHTS assay in human keratinocytes (AID 1919969). Note: nearly all actives have a fitted effect of over 35% in size.
For assay [3], the target named is Gonadotropin-releasing hormone receptor (Homo sapiens) (UniProt P30968). Nature of the assay: Human gonadotropin-releasing hormone receptor (GnRHR) small molecule agonists, calcium flux assay in GnRHR-HEK293 cells (AID 1920063). Note: nearly all actives have a fitted effect of over 35% in size. The gist of the method: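 Calcium flux, agonist mode, human GnRHR stably integrated in HEK293; dye 1 h at 37 C before compound; Ex/Em=480/540 kinetic read, 3 min; 15 concentrations, triplicate.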
Sequence of Gonadotropin-releasing hormone receptor (Homo sapiens) (P30968 whole entry, looked up): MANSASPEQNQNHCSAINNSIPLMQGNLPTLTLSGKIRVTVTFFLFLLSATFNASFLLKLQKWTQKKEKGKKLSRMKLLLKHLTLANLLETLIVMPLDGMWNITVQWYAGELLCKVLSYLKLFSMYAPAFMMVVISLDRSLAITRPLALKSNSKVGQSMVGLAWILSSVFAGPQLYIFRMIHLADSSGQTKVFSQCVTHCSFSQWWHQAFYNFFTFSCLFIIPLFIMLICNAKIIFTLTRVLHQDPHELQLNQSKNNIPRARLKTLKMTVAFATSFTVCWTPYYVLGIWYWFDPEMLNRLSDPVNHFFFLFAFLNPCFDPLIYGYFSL
On the technique in general: A change in cytosolic calcium serves as a functional read-out for many receptors and channels.

Assay [4] is described as follows: G protein-coupled receptor (GPCR) small molecule agonists, calcium flux assay: HEK293 wild type cell line counter screen (AID 1920065). The method, boiled down: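 Non-specific calcium responders were flagged by adding DMSO-dissolved compounds to dye-loaded cells and reading 480/540 nm fluorescence each second for 3 min; ATP served as positive control.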
The nature of assay [5]: p53 small molecule agonists, cell-based qHTS assay with rat liver microsomes (AID 1963578). The method, boiled down:
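With rat liver microsomes and NADPH present (0.5 mg/mL final each), p53RE-bla cells are treated with compound for 16 h at 37 C. LiveBLAzer detection mixture is then applied for 2 h at room temperature in the dark.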

Assay [6] can be described thus: p53 small molecule agonists, cell-based qHTS assay with human liver microsomes: qHTS cell viability counter screen (AID 1963579). Note: nearly all actives have a fitted effect of over 45% in size. The gist of the method:
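In this multiplexed counter screen, the reporter plates were subsequently treated with CellTiter-Glo so that cell viability, reflected by luminescence, could be recorded for p53RE-bla cells dosed 16 h with compounds under microsomal activation (HLM and NADPH).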

Assay [7] in a line: p53 small molecule agonists, cell-based qHTS assay with rat liver microsomes: qHTS cell viability counter screen (AID 1963580). Note: nearly all actives have a fitted effect of over 45% in size. The method, boiled down: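 Cytotoxicity counter screen: intracellular ATP read by CellTiter-Glo luminescence in the p53 reporter wells. HCT-116 p53RE-bla cells were treated for 16 h at 37 C alongside rat liver microsomes and NADPH, each 0.5 mg/mL final.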
In general terms: qHTS replaces the single test concentration by a dilution series.

Assay [8] in a line: p53 small molecule agonists, cell-based qHTS assay: qHTS cell viability counter screen (AID 1963581). Note: nearly all actives have a fitted effect of over 45% in size. The method, boiled down: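 Multiplexed with the reporter read, a CellTiter-Glo step (30 min, room temperature) gauges ATP-based viability of HCT-116 p53RE-bla cells after 16 h compound incubation at 37 C.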
Assay [9] deals with 5-hydroxytryptamine receptor 2A (Homo sapiens) (UniProt P28223). Nature of the assay: 5-hydroxytryptamine receptor 2A (HTR2A) small molecule antagonists, cell-based qHTS assay (AID 1963586). Note: nearly all actives have a fitted effect of over 45% in size. The gist of the method: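 CHO cells stably expressing human HTR2A were plated for 18 h at 37 C, then loaded with calcium dye for 1 h. Compounds were preincubated 5 min at room temperature before DOI (4 nM solution) was added. Kinetic fluorescence was read for 3 min.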
Sequence of 5-hydroxytryptamine receptor 2A (Homo sapiens) (P28223 whole entry, looked up): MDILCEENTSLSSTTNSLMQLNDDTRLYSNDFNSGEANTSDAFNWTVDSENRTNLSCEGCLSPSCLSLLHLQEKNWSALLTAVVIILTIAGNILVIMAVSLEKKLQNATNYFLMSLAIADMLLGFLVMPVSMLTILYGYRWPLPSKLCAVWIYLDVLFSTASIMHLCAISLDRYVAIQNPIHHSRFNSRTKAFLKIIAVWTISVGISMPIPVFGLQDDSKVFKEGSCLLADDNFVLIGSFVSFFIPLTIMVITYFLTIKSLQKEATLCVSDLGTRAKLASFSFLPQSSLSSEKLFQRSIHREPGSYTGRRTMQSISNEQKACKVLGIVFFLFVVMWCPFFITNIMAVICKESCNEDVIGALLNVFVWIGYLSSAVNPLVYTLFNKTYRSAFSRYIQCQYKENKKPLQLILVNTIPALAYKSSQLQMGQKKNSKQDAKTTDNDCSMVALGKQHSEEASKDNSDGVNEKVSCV

For assay [10] the target is unchanged. Put plainly: 5-hydroxytryptamine receptor 2A (HTR2A) small molecule agonists, cell-based qHTS assay (AID 1963587). Note: nearly all actives have a fitted effect of over 30% in size. The gist of the method:
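Kinetic calcium-flux fluorescence (2 min, 1 sec intervals) after compound addition in agonist mode. HTR2A-CHO cells were cultured 18 h, then dye-loaded 1 h at 37 C.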

The target of assay [11] is Muscarinic acetylcholine receptor M1 (Homo sapiens) (UniProt P11229). Put plainly: Cholinergic receptor muscarinic 1 (CHRM1) small molecule antagonists, cell-based qHTS assay (AID 1963588). Note: nearly all actives have a fitted effect of over 40% in size. Note: potency is the fitted concentration of half-maximal effect. The method, boiled down:
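Compounds were tested at 15 concentrations in three independent runs. Dye-loaded CHRM1-CHO cells were exposed 5 min at room temperature before stimulation by acetylcholine added at 50nM. Intracellular calcium was read kinetically on FDSS for 3 min.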

Assay [12] shares this target. Nature of the assay: Cholinergic receptor muscarinic 1 (CHRM1) small molecule agonists, cell-based qHTS assay (AID 1963589). Note: nearly all actives have a fitted effect of over 35% in size. The gist of the method:
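qHTS, 15-point titration, 3 independent runs: compounds pin-transferred onto dye-loaded CHRM1-CHO cells (human M1), calcium fluorescence followed every second to detect agonism.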

The nature of assay [13]: cAMP Responsive Elements (CRE) small molecule agonists, cell-based qHTS assay (AID 1963590). The gist of the method:
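Quantitative HTS for CRE agonists: HEK 293T CRE-bla cells, overnight plating, 3 h compound incubation at 37 C/5% CO2, then 2 h room-temperature LiveBLAzer B/G FRET substrate loading.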

Assay [14] in a line: cAMP Responsive Elements (CRE) small molecule antagonists, cell-based qHTS assay (AID 1963591; active = well fitted inhibition curve with a large enough effect in the signal ratio in the repeat runs, not every such curve was filed as active; the % refers to the signal ratio). The gist of the method: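 Fluorescence intensity from cleaved LiveBLAzer B/G substrate (2 h, room temperature) quantified CRE-bla activity in HEK 293T cells exposed 3 h to compound with 0.25 uM final NKH477.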
In assay [15] the target is Beta-2 adrenergic receptor (Homo sapiens) (UniProt P07550). Nature of the assay: Adrenergic beta2 receptor (ADRB2) small molecule antagonists, cell-based qHTS assay (AID 1963592). Note: series mostly up to about 92 µM; nearly all actives have a fitted effect of over 50% in size. The method, boiled down:
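Assay format: CHO-ADRB2 cells, 18-20hr seeding at 37C/5% CO2, then compound plus 1nM isoproterenol agonist mix for 0.5hr RT. Homogeneous time-resolved fluorescence cAMP detection after 1hr, expressed as 665/615 nm ratio.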

Assay [16] deals with D(2) dopamine receptor (Homo sapiens) (UniProt P14416). Put plainly: Dopamine D2 receptor (DRD2) small molecule antagonists, cell-based qHTS assay (AID 1963595; active = well fitted inhibition curve with a large enough effect in the signal ratio in the repeat runs, with a control signal flat; the % refers to the signal ratio). The method, boiled down:
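DRD2-HEK293; 0.1 mM Ro20-1724; cpd 10 min RT; NKH477 200 nM + quinpirole 12 nM, 30 min RT; HTRF cAMP (cAMP-d2/anti-cAMP cryptate), 665/620 nm ratio after 1 h.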

Assay [17] can be described thus: p53 small molecule agonists, cell-based qHTS assay (AID 1963582; active = well fitted activation curve with a large enough effect in the signal ratio in the repeat runs, not every such curve was filed as active; the % refers to the signal ratio). The method, boiled down: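 Beta-lactamase reporter cells (p53RE-bla) treated with compounds for 16 h at 37 C; FRET substrate, 2 h, room temperature; fluorescence intensity.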
The target of assay [18] is D(2) dopamine receptor (Homo sapiens) (UniProt P14416). Nature of the assay: Dopamine D2 receptor (DRD2) small molecule agonists, cell-based qHTS assay (AID 1963594). Note: nearly all actives have a fitted effect of over 35% in size. The method, boiled down: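 cAMP accumulation in DRD2-HEK293 cells measured by HTRF after 1 h detection; compounds added 10 min before NKH477 (200nM […]) forskolin-analogue stimulation, 30 min at room temperature, with Ro20-1724 present at 0.1 mM final.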
Sequence of D(2) dopamine receptor (Homo sapiens) (P14416 whole entry, looked up): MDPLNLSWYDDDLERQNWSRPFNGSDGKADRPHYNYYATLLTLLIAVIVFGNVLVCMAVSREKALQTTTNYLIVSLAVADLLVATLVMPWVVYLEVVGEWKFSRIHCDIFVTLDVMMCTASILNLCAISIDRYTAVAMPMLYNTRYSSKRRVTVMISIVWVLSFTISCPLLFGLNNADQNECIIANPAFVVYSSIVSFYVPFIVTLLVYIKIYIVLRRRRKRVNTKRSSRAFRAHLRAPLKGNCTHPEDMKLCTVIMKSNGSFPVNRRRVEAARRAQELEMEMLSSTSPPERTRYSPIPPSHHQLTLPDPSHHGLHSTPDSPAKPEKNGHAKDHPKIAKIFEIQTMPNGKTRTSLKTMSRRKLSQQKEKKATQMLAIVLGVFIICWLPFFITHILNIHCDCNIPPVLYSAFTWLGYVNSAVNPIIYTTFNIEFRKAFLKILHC

In assay [19] the target is Beta-2 adrenergic receptor (Homo sapiens) (UniProt P07550). Nature of the assay: Adrenergic beta2 receptor (ADRB2) small molecule agonists, cell-based qHTS assay (AID 1963593).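 Note: CHO cells stably overexpressing human ADRB2.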 The method, boiled down:
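CHO cells stably over-expressing ADRB2 were plated overnight at 37C, then dosed with compounds plus a stimulation mix containing 100uM IBMX and 25uM Ro-20-1724 for 0.5hr at room temperature. cAMP was measured by HTRF competition, 1hr.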

Sequence of Beta-2 adrenergic receptor (Homo sapiens) (P07550 whole entry, looked up): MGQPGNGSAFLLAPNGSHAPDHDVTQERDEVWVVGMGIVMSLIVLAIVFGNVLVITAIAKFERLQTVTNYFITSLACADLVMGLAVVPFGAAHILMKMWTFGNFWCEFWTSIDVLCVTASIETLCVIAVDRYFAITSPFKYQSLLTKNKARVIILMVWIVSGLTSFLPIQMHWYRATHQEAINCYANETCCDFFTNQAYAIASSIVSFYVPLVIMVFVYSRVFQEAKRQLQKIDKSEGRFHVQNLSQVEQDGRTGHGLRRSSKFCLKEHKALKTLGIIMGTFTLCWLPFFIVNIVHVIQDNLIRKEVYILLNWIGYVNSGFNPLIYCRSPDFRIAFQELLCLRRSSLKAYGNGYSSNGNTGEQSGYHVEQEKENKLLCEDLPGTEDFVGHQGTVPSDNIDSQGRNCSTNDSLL
Sequence of Muscarinic acetylcholine receptor M1 (Homo sapiens) (P11229 whole entry, looked up): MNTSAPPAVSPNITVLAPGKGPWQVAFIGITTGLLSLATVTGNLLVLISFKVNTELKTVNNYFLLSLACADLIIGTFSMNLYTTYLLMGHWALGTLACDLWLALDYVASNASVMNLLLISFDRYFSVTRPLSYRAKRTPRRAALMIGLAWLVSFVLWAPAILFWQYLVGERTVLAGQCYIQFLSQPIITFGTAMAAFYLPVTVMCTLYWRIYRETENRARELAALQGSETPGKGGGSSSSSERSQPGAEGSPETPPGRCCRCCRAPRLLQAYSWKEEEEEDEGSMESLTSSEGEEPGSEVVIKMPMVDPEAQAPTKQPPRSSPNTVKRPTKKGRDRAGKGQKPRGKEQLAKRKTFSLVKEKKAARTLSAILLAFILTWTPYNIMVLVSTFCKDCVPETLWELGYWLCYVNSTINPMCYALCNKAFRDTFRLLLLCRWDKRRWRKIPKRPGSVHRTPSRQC

Regarding `CC(=[OH+])/C=C(/C)[O-].CC(=[OH+])/C=C(\C)[O-].CC(=[OH+])/C=C(\C)[O-].[Fe]`, the Potency entry in [1], in assay [2], in assay [3], in assay [4], in assay [5] and in assay [6] was “inactive” throughout. Besides, the Potency entry in [7], in [8], in assay [9], in assay [10], in assay [11] and in assay [12] was “inactive” throughout. For the same compound, the Potency result in assay [13], in [14], in [15] and in [16] was “inactive” throughout.
As for `CC1CN1` (stereo not given), the Potency result in assay [1], in assay [2], in assay [3], in [4], in assay [6] and in assay [7] was “inactive” throughout. The Potency result in assay [17], in assay [9], in [10], in assay [12], in assay [13] and in assay [14] was “inactive” each time. For the same compound, the Potency entry in [15], in assay [18] and in assay [16] was “inactive” in each case. Besides, the Potency in assay [11] is 3.75 µM (active).
Take `O=C(NC(=O)c1c(F)cccc1F)Nc1ccc(Cl)cc1`: the Potency entry in assay [1], in assay [2], in assay [3], in assay [4], in assay [6] and in [7] was “inactive” each time. Moreover, the Potency entry in assay [8], in assay [9], in [10], in assay [11], in [13] and in assay [14] was “inactive” throughout. In addition, the Potency entry in assay [15], in assay [18] and in assay [16] was “inactive” each time.
`CCOC(=O)N(C)N=O`: the Potency result in [1], in [2], in assay [3], in [4], in [6] and in assay [8] was “inactive” throughout. Moreover, the Potency entry in [17], in [10], in assay [11], in assay [12], in assay [13] and in [14] was “inactive” throughout. For the same compound, the Potency entry in assay [15], in assay [18] and in assay [16] was “inactive” in each case.
With `CCCCN(CCCCO)N=O`, the Potency result in assay [1], in [2], in [3], in assay [4], in assay [5] and in [6] was “inactive” each time. In addition, the Potency result in [7], in assay [8], in assay [17], in [9], in assay [10] and in [11] was “inactive” each time. Moreover, the Potency entry in [12], in assay [13], in [14], in assay [15], in assay [18] and in [16] was “inactive” in each case.
Regarding `CCNc1nc(Cl)nc(NCC)n1`, the Potency entry in assay [1], in assay [2], in assay [3], in [4], in assay [5] and in [6] was “inactive” throughout. Also, the Potency entry in assay [7], in [17], in [9], in assay [10], in assay [11] and in assay [12] was “inactive” throughout. The Potency entry in [13], in assay [14], in assay [15] and in assay [18] was “inactive” throughout.
Take `C[C@]12CC[C@H]3[C@@H](CCC4=CC(=O)CC[C@@H]43)[C@@H]1CC[C@@H]2O`: the Potency result in [1], in assay [2], in assay [3], in [4], in assay [5] and in assay [6] was “inactive” throughout. Also, the Potency result in assay [7], in assay [8], in [17], in assay [14], in [15] and in assay [19] was “inactive” in each case. Further, the Potency result in assay [18] and in assay [16] was “inactive” throughout.
